According to the supplement of paper PMC13380429:
Values without a mark were called inactive.

Test system: Vero E6 infected with SARS-CoV-2
Assay: inhibition of SARS-CoV-2 cytopathic effect; higher = more antiviral protection, active = above 15
Details: 48 h

Row | Compound | inhibition of SARS-CoV-2 cytopathic effect (1 nM) [%] | inhibition of SARS-CoV-2 cytopathic effect (8.33 nM) [%] | inhibition of SARS-CoV-2 cytopathic effect (100 nM) | inhibition of SARS-CoV-2 cytopathic effect (833.33 nM) [%] | inhibition of SARS-CoV-2 cytopathic effect (10000 nM) [%]
1 | Cc1[nH]cnc1-c1ccc(Cl)cc1 [lofemizole] | -0.61 | -0.4 | 150% (active) | 0.04 | -0.36
2 | N=C(N)NC(=O)Cc1c(Cl)cccc1Cl [guanfacine] | 3.14 | 4.91 | -3.11% | 1.89 | -0.42
3 | CCOC(=O)C1=C(N)Oc2ccc(Br)cc2C1C(C#N)C(=O)OCC (stereo not given) | -0.86 | 0.28 | 0.47% | 0.895 | 2.46
4 | C[C@H](CCC(=O)NCCS(=O)(=O)O)[C@H]1CC[C@H]2[C@@H]3[C@@H](O)C[C@@H]4C[C@H](O)CC[C@]4(C)[C@H]3CC[C@]12C [ursodeoxycholyltaurine] | -1.76 | 3.52 | 1.07% | -3.74 | -4.25
5 | CCOC(=O)c1ccc(C#Cc2ccc3c(c2)C(C)(C)CCS3)nc1 [tazarotene] | 0.41 | 0.89 | 1.7% | 3.69 | 0.98
6 | N#Cc1ccc(C2CCCc3cncn32)cc1 (stereo not given) [fadrozole] | 1.9 | 0.56 | -1.22% | -4.4 | -0.19
7 | CN[C@H](CC(C)C)C(=O)N[C@H]1C(=O)N[C@@H](CC(N)=O)C(=O)N[C@H]2C(=O)N[C@H]3C(=O)N[C@H](C(=O)N[C@H](C(=O)O)c4cc(O)cc(O)c4-c4cc3ccc4O)[C@H](O[C@H]3C[C@](C)(N)[C@@H](O)[C@H](C)O3)c3ccc(c(Cl)c3)Oc3cc2cc(c3O[C@@H]2O[C@H](CO)[C@@H](O)[C@H](O)[C@H]2O[C@H]2C[C@](C)(NCc3ccc(-c4ccc(Cl)cc4)cc3)[C@@H](O)[C@H](C)O2)Oc2ccc(cc2Cl)[C@H]1O [oritavancin] | 2.97 | 3.58 | -0.56% | 0.82 | 0.93
8 | CC(C)(C)c1ccc(CN2CCN(C(c3ccccc3)c3ccc(Cl)cc3)CC2)cc1 (stereo not given) [buclizine] | -1.54 | -0.87 | 0.71% | 0.45 | 2.38
9 | CN(C)c1ccc(C(=C2C=CC(=[N+](C)C)C=C2)c2ccc(N(C)C)cc2)cc1 [crystal-violet] | -0.43 | 1.49 | 0.27% | -11.4 | -22.8
10 | Cc1cc2ncc(C(=O)NCC(C)(C)NCC(=O)N3CCC[C@H]3C#N)cn2n1 [anagliptin] | -0.17 | -0.56 | -0.23% | 0.84 | 0.07
11 | Nc1nc2c(ccc3ccccc32)s1 | -0.98 | -0.18 | -1.85% | -0.09 | -1.09
12 | CC1(C)[C@H]2CC[C@]1(C)[C@@H](O)[C@H]2O [cis-exo-camphanediol-2,3] | 1.51 | 2.75 | 4.45% | 5.23 | 0.605
13 | CCCC[C@H]1C(=O)N(c2ccccc2)N(c2ccc(O)cc2)C1=O [oxyphenbutazone] | 0.53 | 1.14 | 1.48% | 3.6 | 10.9
14 | Oc1cccc(Nc2ccc(Nc3cccc(O)c3)nn2)c1 [beta-amyloid-synthesis-inhibitor] | -0.67 | 1.31 | 0.24% | 1.07 | 4.99
15 | CC(=O)OCC(=O)[C@H]1CC[C@H]2[C@@H]3CC[C@H]4C[C@H](O)CC[C@]4(C)[C@H]3C(=O)C[C@]12C [alfadolone-acetate] | 3.28 | 3.18 | 2.11% | 1.64 | -4.57
16 | C[C@@]1(c2cc(-c3cncnc3)c(F)cc2F)CCSC(N)=N1 | -0.91 | -3.4 | -0.51% | -2 | -3.12
17 | c1cnc2cc3c(cc2n1)[C@@H]1CNC[C@H]3C1 [varenicline] | 1.15 | 1.67 | -1.63% | -1.66 | 3.97
18 | COc1ccccc1S(=O)(=O)Nc1ccc2c(c1)CN(C)C(=O)N2 | 2.59 | 3.07 | 0.97% | 1.47 | -5.29
19 | Cn1c(=O)cnn(CCCCN2CCN(c3ncccn3)CC2)c1=O | 0.44 | -0.24 | 1.14% | -0.77 | 1.05

Row | Compound | inhibition of SARS-CoV-2 cytopathic effect (1 nM) [%] | inhibition of SARS-CoV-2 cytopathic effect (8.33 nM) [%] | inhibition of SARS-CoV-2 cytopathic effect (100 nM) | inhibition of SARS-CoV-2 cytopathic effect (833.33 nM) [%] | inhibition of SARS-CoV-2 cytopathic effect (10000 nM) [%]
20 | COc1ccc(-c2oc3cc(OC)ccc3c2C(=O)c2ccc(C#N)cc2)cc1 | -2.41 | -2.08 | -3.03% | -3.9 | 1.7
21 | CCCCCCCCNC(=O)/C(C#N)=C/c1cn(CCCN(C)C)c2ccccc12 [dynole-34-2] | 5.01 | 2.28 | 2.72% | 0.28 | 12.6
22 | CCOC(=O)Nc1ccc2c(c1)N(C(=O)CCN1CCOCC1)c1ccccc1S2 [moracizine] | 0.84 | 3.43 | -0.23% | 2.61 | 5.32
23 | Cc1ccc(NC(=O)c2ccc(CN3CC[C@H](N(C)C)C3)c(C(F)(F)F)c2)cc1Nc1nccc(-c2cncnc2)n1 [bafetinib] | 3.35 | -0.19 | 0.01% | -3.15 | -4.8
24 | N#Cc1c(N)nc(SCc2csc(-c3ccc(Cl)cc3)n2)c(C#N)c1-c1ccc(OCCO)cc1 [capadenoson] | 0.18 | -0.34 | -1.11% | -2.63 | -3.59
25 | O=C(O)c1cccnc1Nc1cccc(C(F)(F)F)c1 [niflumic-acid] | 1.14 | 2.42 | -0.03% | 1.51 | 1.54
26 | CNC(=O)c1ccc(Nc2ncc(C(F)(F)F)c(NCc3nccnc3N(C)S(C)(=O)=O)n2)cc1 [defactinib] | -2.21 | -4.25 | -0.22% | -2.59 | -4.28
27 | O=c1[nH]c2ccccc2n1C1CCN(CCOc2ccccc2)CC1 [oxiperomide] | -1.51 | -1.1 | -2.1% | -0.51 | 2.21
28 | CCCNC(=O)NS(=O)(=O)c1ccc(Cl)cc1 [chlorpropamide] | 0.91 | 0.48 | -1.08% | -0.4 | -2.67
29 | O=c1cc[nH]c(=S)[nH]1 [2-thiouracil] | 3.22 | 2.55 | 2.51% | 0.11 | -0.68
30 | NCCc1cc(O)c(O)cc1O [oxidopamine] | -2.92 | 0.45 | -2.01% | -2.87 | -3.37
31 | O=C1[C@H]2CCCC[C@H]2C(=O)N1CCCCN1CCN(c2nsc3ccccc23)CC1 [perospirone] | -1.38 | 3.93 | 3.52% | 3.58 | -1.69
32 | CN1[C@@H]2C[C@@H](O)C[C@H]1[C@@H]1O[C@@H]12 [scopine] | -0.81 | -0.43 | -0.08% | 1.5 | -0.8
33 | Fc1ccc(C(OCCN2CCN(CCCc3ccccc3)CC2)c2ccc(F)cc2)cc1 [vanoxerine] | -2.38 | -0.72 | 2.06% | -3.95 | -11.6
34 | CC[C@H](C)[C@H](NC(=O)[C@H](Cc1ccc(O)cc1)NC(=O)[C@@H](NC(=O)[C@H](CCCNC(=N)N)NC(=O)[C@@H](N)CC(=O)O)C(C)C)C(=O)N[C@@H](Cc1c[nH]cn1)C(=O)N1CCC[C@H]1C(=O)O | -1.39 | 1.3 | 0.18% | -0.77 | 2.67
35 | O=C(CCCN1CCN(c2ccccn2)CC1)c1ccc(F)cc1 [azaperone] | 0 | -7.58 | -6.03% | -5.15 | 0.26
36 | Cc1ncc([N+](=O)[O-])n1CCO [metronidazole] | 1.71 | -0.45 | 1.81% | 0.19 | -1.16
37 | Cc1[nH]c2ccc(Cl)cc2c1C1=CCNCC1 | 0.44 | 2.01 | -0.51% | 1.48 | 10.1
38 | COc1cc2c(Nc3ccc(NC(=O)c4ccccc4)cc3)ncnc2cc1OCCCN1CCOCC1 | -0.39 | 0.92 | -0.95% | 0.98 | 0.98
